Results: PubChem BioAssay AID1768 (National Center for Advancing Translational Sciences (NCATS), 2009)
The campaign covered roughly 270,000 compounds. About 620 (0.23%) were called active. Where a call stands in place of a potency, no number is given. Inconclusive results (about 12%) are left out. Calls come from the whole dose curve; as a rule, active = well fitted inhibition curve with a large enough effect in the polarisation, with a control signal flat (not every such curve was filed as active); inconclusive = small, poorly fitted or top-dose-only effect, or effect the other way, or a change in a side signal; inactive = no such curve, though single readings can be large or run the other way; the % refers to the polarisation. The full list was thinned out, with actives kept by preference.

Biological target: Menin (Homo sapiens) (UniProt O00255)
Sequence (O00255 whole entry, looked up): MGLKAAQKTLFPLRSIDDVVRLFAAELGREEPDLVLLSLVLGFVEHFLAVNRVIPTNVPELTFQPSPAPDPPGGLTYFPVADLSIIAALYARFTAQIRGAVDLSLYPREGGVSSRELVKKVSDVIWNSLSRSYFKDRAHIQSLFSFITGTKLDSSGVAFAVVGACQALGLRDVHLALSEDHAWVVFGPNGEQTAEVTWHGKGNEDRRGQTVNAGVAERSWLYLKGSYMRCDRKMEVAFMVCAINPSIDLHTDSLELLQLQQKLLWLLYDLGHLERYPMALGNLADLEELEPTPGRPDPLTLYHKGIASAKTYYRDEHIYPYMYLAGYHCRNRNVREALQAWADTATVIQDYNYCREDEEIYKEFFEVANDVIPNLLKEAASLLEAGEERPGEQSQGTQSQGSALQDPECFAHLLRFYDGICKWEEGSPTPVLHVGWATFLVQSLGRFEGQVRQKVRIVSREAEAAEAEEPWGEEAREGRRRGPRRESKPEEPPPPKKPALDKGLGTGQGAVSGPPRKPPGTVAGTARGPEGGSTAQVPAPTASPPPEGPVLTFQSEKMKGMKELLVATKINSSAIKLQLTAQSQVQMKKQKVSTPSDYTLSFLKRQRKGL
Test: qHTS Assay for Inhibitors Targeting the Menin-MLL Interaction in MLL Related Leukemias: Competition With Texas Red Labeled MLL-derived Mutant Peptide
Conditions: fluorescence polarization; series mostly up to 61.6 µM
Potency is the fitted concentration of half-maximal effect.

Question: With `Cc1ccc(N(Cc2ccccc2O)C(=O)c2ccccc2F)cc1` as the compound, how does the Potency read?
Answer: Its Potency is “inactive”.

Question: How did the Potency turn out when `CCN1CC=C2C(C#N)=C(N)C(C#N)(C#N)[C@H](c3ccoc3)[C@H]2C1` was run?
Answer: Its Potency is 17.8 µM (active).

Question: Which Potency does the source give for `COc1ccc(-n2nc(C(=O)NCC(=O)N3CCN(c4ccccc4OC)CC3)c3ccccc3c2=O)c(OC)c1` here?
Answer: The Potency was “inactive”.

Question: `Cc1ccc(O)c(CNc2nc3ccccc3[nH]2)c1` was tested. Which Potency did it give?
Answer: Its Potency is “inactive”.

Question: Which Potency does the source give for `CCC(CC)COC(=O)C1=C(C)NC(=O)NC1c1ccc([N+](=O)[O-])cc1` (centres undefined) here?
Answer: Its Potency is “inactive”.

Question: With `CCCN1CCC(=O)N(C(CSc2ccc(C)cc2)Cc2ccccc2)CC1` (centres undefined) as the compound, how does the Potency read?
Answer: Its Potency is “inactive”.

Question: With `CCN(CC)S(=O)(=O)c1ccc(N2CCOCC2)c(NC(=O)C2CSC3(C)CCC(=O)N23)c1` (centres undefined) as the compound, how does the Potency read?
Answer: The Potency was “inactive”.

Question: `CC1CC(C)CN(CCCNC(=O)c2csc3c2CCCCC3)C1` (centres undefined) was tested. Which Potency did it give?
Answer: The Potency was “inactive”.

Question: With `CCOC(=O)c1ccccc1NS(=O)(=O)c1c(C)nc2sccn2c1=O` as the compound, how does the Potency read?
Answer: Its Potency is “inactive”.

Question: `O=C(c1ccccc1)N1CCC(CC2CC(c3ccc(Cl)cc3)=NO2)(C(=O)NCC2CCCCC2)CC1` (centres undefined) was tested. Which Potency did it give?
Answer: Its Potency is “inactive”.

Question: How did the Potency turn out when `N#Cc1ccc(-c2ccc(Cl)cc2)nc1Oc1ccc(F)cc1` was run?
Answer: Its Potency is 20 µM (active).

Question: For `CCCCc1cc(=O)oc2c(C)c(OCC(=O)N3CCC(C(N)=O)CC3)ccc12`, which Potency is on record?
Answer: The Potency was “inactive”.

Question: For `Cc1ccc(C)c(N2CCN(C(=O)CCCn3c(=O)c4cccn4c4cccnc43)CC2)c1`, which Potency is on record?
Answer: Its Potency is “inactive”.

Question: For `O=S(=O)(NC1CCCCC1N1CCN(c2ccccc2F)CC1)c1ccccc1` (centres undefined), which Potency is on record?
Answer: Its Potency is “inactive”.

Question: For `CCc1ccc(NC(=O)C(=O)NNC(=O)c2cccs2)cc1`, which Potency is on record?
Answer: Its Potency is “inactive”.

Question: Which Potency does the source give for `CCCCNC(=O)c1cn(CC)c2cc(N3CCN(C(=O)c4ccco4)CC3)c(F)cc2c1=O` here?
Answer: The Potency was “inactive”.

Question: Which Potency does the source give for `CCOC(=O)c1c(N)sc(C(C)=O)c1C` here?
Answer: Its Potency is “inactive”.

Question: Which Potency does the source give for `CCOc1ccc(NC(=O)C2CCN(C(=O)N3CCOc4ccccc43)CC2)cc1` here?
Answer: The Potency was “inactive”.

Question: How did the Potency turn out when `CCN(CC)c1ccc(C(=O)Nn2c(C)nc3ccccc3c2=O)cc1` was run?
Answer: The Potency was “inactive”.

Question: For `COc1ccc(C)cc1Nc1n[n+](-c2ccccc2)c(-c2cccc(Cl)c2Cl)s1`, which Potency is on record?
Answer: Its Potency is “inactive”.

Question: Which Potency does the source give for `COC(=O)c1sc(=S)n(-c2ccccc2)c1N` here?
Answer: Its Potency is “inactive”.

Question: With `O=C(O)Cc1ccc(NC(=O)c2cccs2)cc1` as the compound, how does the Potency read?
Answer: Its Potency is “inactive”.

Question: How did the Potency turn out when `CC(C)(COC(=O)Nc1ccccc1)COC(=O)Nc1ccccc1` was run?
Answer: The Potency was “inactive”.

Question: For `COc1ccc(C2CC(O)(c3ccccc3)Oc3cc(C)cc(C)c32)cc1` (centres undefined), which Potency is on record?
Answer: The Potency was “inactive”.
